Activity calls are given as the source filed them.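 Rule for the calls: active = growth inhibition above 50% at the single 2 µM test dose, taken to imply half-maximal potency below 2 µM; inactive = the rest.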
Assay: antimalarial activity against Dd2 strain (AID 2302);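 note: 0% = DMSO untreated growth and 100% = chloroquine plus artemisinin killed control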
Conditions: P. falciparum Dd2 in RBCs, LDH growth readout, 72 h; at 2 µM; hits give high values
In the case of `CC(=O)C=C1CC(=O)N(C[C@@H](O)[C@H]2O[C@@H]3OC(C)(C)O[C@@H]3[C@H]2O)c2ccccc2N1`, the growth inhibition is reported as 2% (inactive).
For `O=C(Nc1cccc(-c2ccc(-c3nc4ccc(C(F)(F)F)cc4[nH]3)cc2)c1)c1ccoc1`, the growth inhibition was 42% (inactive).
In the case of `Cc1cc(C2CCN(CCCCNC(=O)c3ccc(-c4ccc(C#N)cc4)cc3)CC2)c(C)cc1O`, the growth inhibition is reported as 96% (active).
In the case of `CNC(=O)CSc1nnc(-c2ccc(C)cc2)c(-c2ccc(C)cc2)n1`, the growth inhibition is reported as 49% (inactive).
In the case of `CCN(CC)CCN(CCN(CC)CC)c1ccc(-c2nc3cc(Cl)c(Cl)cc3[nH]2)cc1`, the growth inhibition is reported as 97% (active).
For `CN(C)CCOc1ccc(/C(=C(/CCCn2ccnc2)c2ccccc2)c2ccc(O)cc2)cc1`, the growth inhibition was 99% (active).
With `CC(C)c1ccc(Nc2nc(NCCc3cnc[nH]3)nc(NCc3ccccc3)n2)cc1` the growth inhibition was 2% (inactive).
In the case of `Cc1ccc(Oc2ccc(NC(=O)CNc3ccccc3N3CCCC3=O)cc2)cc1`, the growth inhibition is reported as 97% (active).
In the case of `CC1(C)N=C(N)N=C(N)N1OCCc1ccccc1`, the growth inhibition is reported as 95% (active).
With `OC(COCc1ccc(-c2ccccc2)cc1)CN1CCCCC1` (stereo not given) the growth inhibition was 75% (active).
For `COc1ccc(-c2csc(NC(=O)CCC(=O)O)n2)cc1OC`, the growth inhibition was -2% (inactive).
In the case of `CCCC(=O)Nc1ccc(OCCCN(Cc2ccccc2F)c2ccc(C#N)c(C(F)(F)F)c2)cc1`, the growth inhibition is reported as 93% (active).
In the case of `Cc1cccc2[nH]c(-c3ccc(-c4ccc(CNCc5ccc(CN)cc5)cc4)cc3)nc12`, the growth inhibition is reported as 46% (inactive).
In the case of `NC(N)=NC(=O)Nc1ccc(Cl)c(Cl)c1`, the growth inhibition is reported as 13% (inactive).
In the case of `COCCNCc1cccc(-c2ccccc2CN(C(=O)c2ccc3c(c2)OCO3)c2ccc(OC)cc2)c1`, the growth inhibition is reported as 46% (inactive).
With `FC(F)(F)c1cccnc1N1CCC(Nc2nc3ccc(Cl)cc3[nH]2)CC1` the growth inhibition was 39% (inactive).
In the case of `c1ccc2c(Nc3ccc(Cc4ccc(Nc5c6ccccc6nc6ccccc56)cc4)cc3)c3ccccc3nc2c1`, the growth inhibition is reported as 101% (active).
In the case of `COc1cc(F)c2nccc([C@@H](O)CN3CC[C@H](NCc4ccc5c(n4)NC(=O)CS5)[C@H](F)C3)c2c1`, the growth inhibition is reported as 80% (active).
With `COc1ccc(-c2nc(-c3ccc([N+](=O)[O-])cc3)no2)cc1OC` the growth inhibition was -5% (inactive).
In the case of `N#Cc1ccc(-c2ccc(C(=O)NCCCCN3CCC(c4ccc5c(c4OCC(N)=O)CCCC5)CC3)cc2)cc1`, the growth inhibition is reported as 23% (inactive).
In the case of `CC1CN(CC(O)Cn2c3ccc(Br)cc3c3cc(Br)ccc32)CC(C)O1` (stereo not given), the growth inhibition is reported as 100% (active).
With `N#Cc1cccc(C(=O)Nc2cccc(-c3cccc(CN4CCNCC4)c3)c2)c1` the growth inhibition was 10% (inactive).
In the case of `COCCNCc1cccc(C#Cc2cc3ncnc(Nc4ccc(OCc5cccc(F)c5)c(Cl)c4)c3s2)n1`, the growth inhibition is reported as 52% (active).
For `Cc1cccc(-c2ccc3c(c2)CC(NCc2cccc(-n4ccnc4)c2)C3)c1` (stereo not given), the growth inhibition was 49% (inactive).
In the case of `Nc1nc(N)c2c(ccc3c2ccn3Cc2ccccc2)n1`, the growth inhibition is reported as 94% (active).
In the case of `COc1ccc(-c2cccc(NC(=O)c3cccc(Cl)c3)c2)cc1CN1CCC(O)CC1`, the growth inhibition is reported as 16% (inactive).
In the case of `Cc1cccc2[nH]c(-c3ccc(-c4cccc(CNCc5ccccc5)c4)cc3)nc12`, the growth inhibition is reported as 52% (active).
For `FC(F)(F)c1ccc2nc(-c3ccc(-c4cccc(CN5CCC(CCN6CCCCC6)CC5)c4)cc3)[nH]c2c1`, the growth inhibition was 96% (active).
For `CN1CCC(C(=O)Nc2ccc(-c3ccc(-c4nc5ccccc5[nH]4)s3)cc2)CC1`, the growth inhibition was 22% (inactive).
With `COc1ccc(Nc2nccc(NCC(O)c3ccc(C(F)(F)F)cc3)n2)cc1` (stereo not given) the growth inhibition was 54% (active).
With `CC(C)Cc1cn(-c2nc(-c3nc4ccccc4[nH]3)cs2)c2ccncc12` the growth inhibition was 99% (active).
With `CC1=C(C(=O)Nc2cc3cn[nH]c3cc2F)C(c2cccc(O)c2F)CC(=O)N1` (stereo not given) the growth inhibition was 98% (active).
For `O=C(Nc1ccccc1)c1ccc(N2CCC(COc3cccc(C(F)(F)F)c3)CC2)nc1`, the growth inhibition was 83% (active).
In the case of `CN(C)c1nc2cc(-n3cnc4cc(-c5ccc(Cl)cc5)sc4c3=O)ccc2n1CCCN1CCCC1`, the growth inhibition is reported as 73% (active).
For `O=C(NCC1CCC(C(=O)O)CC1)c1ccc(/C=C/C(=O)N2CCc3ccccc3C2c2ccc3c(c2)OCO3)cc1` (stereo not given), the growth inhibition was 17% (inactive).
For `COc1ccc(CN(C)CCCOc2ccc(NC(=O)C=Cc3ccc(C(C)(C)C)cc3)cc2)cc1OC`, the growth inhibition was 87% (active).
For `CC(C)CCCC(C)NC[C@@H](O)[C@H](Cc1ccccc1)NC(=O)c1cc(N2CCCC2=O)cc(N(c2ccccc2)S(C)(=O)=O)c1` (stereo not given in full), the growth inhibition was 97% (active).
In the case of `CC(C)CCNC(=O)C1Cc2c([nH]c3ccc(Br)cc23)C2(CCN(Cc3ccccc3)CC2)N1` (stereo not given), the growth inhibition is reported as 68% (active).
In the case of `CN1CCN(c2ccnc3cc4ccccc4cc23)CC1`, the growth inhibition is reported as 49% (inactive).
For `Cc1noc(C)c1-c1cccc(CNCc2cccc(-c3ccc(-c4nc5ccccc5[nH]4)s3)c2)c1`, the growth inhibition was 29% (inactive).
